According to article PMC7862700, “An all-to-all approach to the identification of sequence-specific readers for epigenetic DNA modifications on cytosine”:

Tests used:
Assay in all cases: DAPPL (digital affinity profiling via proximity ligation, sequencing); 10 mM Tris-HCl pH 7.5, 50 mM NaCl, 1 mM DTT, 4% glycerol, room temperature, 30 min; GST-TFs on glutathione beads, 16-mer random dsDNA library, 0.1% formaldehyde crosslink after washing; high values mean tight binding
Conditions in all cases: protein: recombinant; tags: N-terminal GST; dsDNA, one strand shown
FLI1 = target: T1, FLI1 (Homo sapiens, UniProt Q01543 1-452)
T1 sequence: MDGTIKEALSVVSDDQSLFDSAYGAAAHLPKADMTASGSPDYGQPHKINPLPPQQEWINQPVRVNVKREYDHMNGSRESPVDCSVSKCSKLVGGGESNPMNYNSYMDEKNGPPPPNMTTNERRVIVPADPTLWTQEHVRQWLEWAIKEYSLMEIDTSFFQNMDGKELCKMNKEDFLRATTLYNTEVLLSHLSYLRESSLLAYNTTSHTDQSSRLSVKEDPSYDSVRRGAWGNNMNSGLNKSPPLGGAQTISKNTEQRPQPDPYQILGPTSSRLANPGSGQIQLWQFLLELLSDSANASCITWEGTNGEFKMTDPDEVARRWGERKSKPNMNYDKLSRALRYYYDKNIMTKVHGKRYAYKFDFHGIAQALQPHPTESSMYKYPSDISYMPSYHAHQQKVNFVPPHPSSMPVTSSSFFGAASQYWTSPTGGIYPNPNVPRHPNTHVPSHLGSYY
Procedure, shortened: (§1)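 The binding signal reported is, for every hexamer, its read frequency for a factor over its read frequency for the tag-only sample. Reads came from pools of yeast-expressed, GST-fused human transcription factors on glutathione beads, barcoded with DNA and mixed with that sample, which were incubated with 200 nmole of a random double-stranded 16-mer DNA library in Tris/NaCl/DTT/glycerol buffer at room temperature for 30 min. After washing, the pools were crosslinked with 0.1% formaldehyde, proximity-ligated with BsaI/T4 ligase for 1 h at 37 °C, PCR-amplified and sequenced on an Illumina NextSeq500.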

ELK1 = target: T2, ELK1 (Homo sapiens, UniProt P19419 1-428)
T2 sequence: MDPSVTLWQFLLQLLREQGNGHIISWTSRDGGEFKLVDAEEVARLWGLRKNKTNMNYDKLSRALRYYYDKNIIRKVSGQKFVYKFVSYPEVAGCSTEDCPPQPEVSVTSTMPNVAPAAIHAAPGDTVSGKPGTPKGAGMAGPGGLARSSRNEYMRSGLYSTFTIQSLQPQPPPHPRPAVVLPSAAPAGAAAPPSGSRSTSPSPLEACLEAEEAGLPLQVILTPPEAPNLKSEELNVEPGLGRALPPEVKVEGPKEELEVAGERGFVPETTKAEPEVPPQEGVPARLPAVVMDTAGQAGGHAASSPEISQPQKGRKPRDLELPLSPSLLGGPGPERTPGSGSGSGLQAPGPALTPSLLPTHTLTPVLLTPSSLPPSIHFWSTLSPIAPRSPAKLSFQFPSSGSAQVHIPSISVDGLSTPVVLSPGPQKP
Procedure, shortened: as §1

GABPA = target: T3, GABPA (Homo sapiens, UniProt Q06546 1-454)
T3 sequence: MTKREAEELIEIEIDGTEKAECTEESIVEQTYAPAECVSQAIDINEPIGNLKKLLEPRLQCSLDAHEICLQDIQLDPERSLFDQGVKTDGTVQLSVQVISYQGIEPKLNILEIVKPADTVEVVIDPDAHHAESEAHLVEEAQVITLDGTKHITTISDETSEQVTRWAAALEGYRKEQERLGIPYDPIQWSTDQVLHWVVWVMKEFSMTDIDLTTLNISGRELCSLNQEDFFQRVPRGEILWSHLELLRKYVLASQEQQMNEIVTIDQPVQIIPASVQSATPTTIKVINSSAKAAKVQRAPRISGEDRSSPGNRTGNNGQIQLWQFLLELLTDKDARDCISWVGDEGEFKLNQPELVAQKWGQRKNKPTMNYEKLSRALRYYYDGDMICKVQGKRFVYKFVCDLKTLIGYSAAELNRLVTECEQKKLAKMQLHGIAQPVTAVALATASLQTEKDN
Procedure, shortened: as §1

ERG = target: T4, ERG (Homo sapiens, UniProt P11308 1-479)
T4 sequence: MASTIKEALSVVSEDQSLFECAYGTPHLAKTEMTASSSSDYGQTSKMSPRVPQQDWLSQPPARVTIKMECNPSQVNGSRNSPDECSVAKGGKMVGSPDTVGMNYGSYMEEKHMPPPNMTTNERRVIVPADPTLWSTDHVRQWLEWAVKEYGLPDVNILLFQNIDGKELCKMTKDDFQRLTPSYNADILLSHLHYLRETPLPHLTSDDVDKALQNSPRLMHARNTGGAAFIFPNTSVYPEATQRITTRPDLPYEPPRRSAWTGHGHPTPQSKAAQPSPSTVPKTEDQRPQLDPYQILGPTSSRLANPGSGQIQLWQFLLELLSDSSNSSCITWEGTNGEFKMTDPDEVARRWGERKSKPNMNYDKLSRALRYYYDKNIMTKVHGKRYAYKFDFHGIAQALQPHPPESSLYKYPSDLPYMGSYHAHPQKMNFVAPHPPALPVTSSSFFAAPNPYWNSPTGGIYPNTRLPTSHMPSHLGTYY
Procedure, shortened: as §1

ELF1 = ELF1 (Homo sapiens, UniProt P32519 1-619)
Sequence of ELF1 (P32519 whole entry): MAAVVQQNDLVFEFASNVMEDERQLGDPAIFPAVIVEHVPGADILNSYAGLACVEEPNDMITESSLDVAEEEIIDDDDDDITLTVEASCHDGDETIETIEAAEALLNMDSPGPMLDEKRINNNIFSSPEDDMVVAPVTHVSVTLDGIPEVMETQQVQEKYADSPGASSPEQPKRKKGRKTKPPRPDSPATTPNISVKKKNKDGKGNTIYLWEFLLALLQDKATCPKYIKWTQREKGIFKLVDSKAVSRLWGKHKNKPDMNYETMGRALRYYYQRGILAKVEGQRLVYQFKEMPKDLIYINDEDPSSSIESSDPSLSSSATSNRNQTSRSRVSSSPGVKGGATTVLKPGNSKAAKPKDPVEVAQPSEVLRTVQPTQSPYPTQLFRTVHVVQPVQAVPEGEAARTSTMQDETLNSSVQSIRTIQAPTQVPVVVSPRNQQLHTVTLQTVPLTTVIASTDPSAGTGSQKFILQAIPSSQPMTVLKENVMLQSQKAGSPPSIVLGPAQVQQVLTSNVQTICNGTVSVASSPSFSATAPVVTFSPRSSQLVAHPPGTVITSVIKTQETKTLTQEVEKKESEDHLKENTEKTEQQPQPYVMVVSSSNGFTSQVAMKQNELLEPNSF
Procedure, shortened: as §1

EHF = target: T5, EHF (Homo sapiens, UniProt Q9NZC4 1-300)
T5 sequence: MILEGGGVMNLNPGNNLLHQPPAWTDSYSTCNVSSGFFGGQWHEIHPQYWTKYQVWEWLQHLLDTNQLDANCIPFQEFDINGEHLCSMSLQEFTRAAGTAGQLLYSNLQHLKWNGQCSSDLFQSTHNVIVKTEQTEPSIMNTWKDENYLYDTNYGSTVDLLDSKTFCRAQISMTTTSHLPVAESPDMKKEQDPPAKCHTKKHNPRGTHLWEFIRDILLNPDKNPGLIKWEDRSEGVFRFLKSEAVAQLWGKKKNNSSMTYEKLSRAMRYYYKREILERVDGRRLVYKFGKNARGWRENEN
Procedure, shortened: as §1

SPI1 = SPI1 (Homo sapiens, UniProt P17947 1-270)
Procedure, shortened: as §1

SPIB = SPIB (Homo sapiens, UniProt Q01892 1-262)
Sequence of SPIB (Q01892 whole entry): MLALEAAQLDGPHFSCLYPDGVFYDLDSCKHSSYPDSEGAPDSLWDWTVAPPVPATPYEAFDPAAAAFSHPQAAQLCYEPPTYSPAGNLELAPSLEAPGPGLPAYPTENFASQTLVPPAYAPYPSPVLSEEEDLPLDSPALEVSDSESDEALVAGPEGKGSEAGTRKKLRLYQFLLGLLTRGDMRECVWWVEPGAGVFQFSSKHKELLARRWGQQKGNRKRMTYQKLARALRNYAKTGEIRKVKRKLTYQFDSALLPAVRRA
Procedure, shortened: as §1

ELK3 = target: T6, ELK3 (Homo sapiens, UniProt P41970 1-407)
T6 sequence: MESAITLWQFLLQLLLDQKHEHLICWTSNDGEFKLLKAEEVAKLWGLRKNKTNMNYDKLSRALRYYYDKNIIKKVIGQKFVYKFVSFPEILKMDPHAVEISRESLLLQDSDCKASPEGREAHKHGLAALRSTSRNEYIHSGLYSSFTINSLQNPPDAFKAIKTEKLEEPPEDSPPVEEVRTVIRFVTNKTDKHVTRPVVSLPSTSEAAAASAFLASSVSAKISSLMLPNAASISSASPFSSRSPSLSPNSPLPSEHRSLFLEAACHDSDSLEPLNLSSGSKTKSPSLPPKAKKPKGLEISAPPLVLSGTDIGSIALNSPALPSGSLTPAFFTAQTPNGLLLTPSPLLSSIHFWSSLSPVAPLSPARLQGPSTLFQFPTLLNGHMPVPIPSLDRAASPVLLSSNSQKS
Procedure, shortened: as §1

| Sequence | binding signal (FLI1) | binding signal (ELK1) | binding signal (GABPA) | binding signal (ERG) | binding signal (ELF1) | binding signal (EHF) | binding signal (SPI1) | binding signal (SPIB) | binding signal (ELK3) |
| --- | --- | --- | --- | --- | --- | --- | --- | --- | --- |
| AAGTTA | 1.25 fold enrichment (6-mer frequency, TF over GST control) | 1.26 fold enrichment (6-mer frequency, TF over GST control) | 1.19 fold enrichment (6-mer frequency, TF over GST control) | 1.27 fold enrichment (6-mer frequency, TF over GST control) | 1.27 fold enrichment (6-mer frequency, TF over GST control) | 1.24 fold enrichment (6-mer frequency, TF over GST control) | 1.24 fold enrichment (6-mer frequency, TF over GST control) | 1.12 fold enrichment (6-mer frequency, TF over GST control) | 1.23 fold enrichment (6-mer frequency, TF over GST control) |
| TAATAC | 1.11 fold enrichment (6-mer frequency, TF over GST control) | 1.07 fold enrichment (6-mer frequency, TF over GST control) | 1.04 fold enrichment (6-mer frequency, TF over GST control) | 1.09 fold enrichment (6-mer frequency, TF over GST control) | 1.13 fold enrichment (6-mer frequency, TF over GST control) | 1.13 fold enrichment (6-mer frequency, TF over GST control) | 1.05 fold enrichment (6-mer frequency, TF over GST control) | 1.06 fold enrichment (6-mer frequency, TF over GST control) | 1.04 fold enrichment (6-mer frequency, TF over GST control) |
| ATATGC | 1.09 fold enrichment (6-mer frequency, TF over GST control) | 1.15 fold enrichment (6-mer frequency, TF over GST control) | 1.15 fold enrichment (6-mer frequency, TF over GST control) | 1.13 fold enrichment (6-mer frequency, TF over GST control) | 1.1 fold enrichment (6-mer frequency, TF over GST control) | 1.08 fold enrichment (6-mer frequency, TF over GST control) | 1.16 fold enrichment (6-mer frequency, TF over GST control) | 1.07 fold enrichment (6-mer frequency, TF over GST control) | 1.05 fold enrichment (6-mer frequency, TF over GST control) |
| CCCGTA | 1.14 fold enrichment (6-mer frequency, TF over GST control) | 1.11 fold enrichment (6-mer frequency, TF over GST control) | 1.2 fold enrichment (6-mer frequency, TF over GST control) | 1.2 fold enrichment (6-mer frequency, TF over GST control) | 1.25 fold enrichment (6-mer frequency, TF over GST control) | 1.24 fold enrichment (6-mer frequency, TF over GST control) | 1.19 fold enrichment (6-mer frequency, TF over GST control) | 1.14 fold enrichment (6-mer frequency, TF over GST control) | 1.32 fold enrichment (6-mer frequency, TF over GST control) |
| TATAGG | 1.14 fold enrichment (6-mer frequency, TF over GST control) | 1.06 fold enrichment (6-mer frequency, TF over GST control) | 1.19 fold enrichment (6-mer frequency, TF over GST control) | 1.18 fold enrichment (6-mer frequency, TF over GST control) | 1.15 fold enrichment (6-mer frequency, TF over GST control) | 1.28 fold enrichment (6-mer frequency, TF over GST control) | 1.23 fold enrichment (6-mer frequency, TF over GST control) | 1.27 fold enrichment (6-mer frequency, TF over GST control) | 1.08 fold enrichment (6-mer frequency, TF over GST control) |
| GCCTAC | 1.18 fold enrichment (6-mer frequency, TF over GST control) | 1.17 fold enrichment (6-mer frequency, TF over GST control) | 1.28 fold enrichment (6-mer frequency, TF over GST control) | 1.25 fold enrichment (6-mer frequency, TF over GST control) | 1.21 fold enrichment (6-mer frequency, TF over GST control) | 1.25 fold enrichment (6-mer frequency, TF over GST control) | 1.18 fold enrichment (6-mer frequency, TF over GST control) | 1.21 fold enrichment (6-mer frequency, TF over GST control) | 1.1 fold enrichment (6-mer frequency, TF over GST control) |
| AATTGA | 1.18 fold enrichment (6-mer frequency, TF over GST control) | 1.19 fold enrichment (6-mer frequency, TF over GST control) | 1.2 fold enrichment (6-mer frequency, TF over GST control) | 1.16 fold enrichment (6-mer frequency, TF over GST control) | 1.15 fold enrichment (6-mer frequency, TF over GST control) | 1.25 fold enrichment (6-mer frequency, TF over GST control) | 1.16 fold enrichment (6-mer frequency, TF over GST control) | 1.2 fold enrichment (6-mer frequency, TF over GST control) | 1.27 fold enrichment (6-mer frequency, TF over GST control) |
